# Measurements as given in the supplement of paper PMC12350171.
# Where a name gives a salt, the structure may show the parent alone.
# System: Haemophilus parainfluenzae
# Experiment: growth AUC normalised to DMSO control (fraction of control); higher = less growth inhibition, active = hit call of the paper
# Conditions: 20 µM;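 active = AUC significantly below DMSO controls by Student t-fit with adjusted P under 0.01; inactive = not significantly reduced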
# Method in brief: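 After two anaerobic passages, pathogens were added at a starting OD578 of 0.01 to pre-reduced mGAM plates holding compound at 20 μM with 1% DMSO; hemin and NAD were supplemented for Haemophilus parainfluenzae. Sealed with breathable membranes, plates were read at OD578 hourly for 24 h, in three biological replicates. The trapezoidal rule, applied up to the exponential-to-stationary transition, gave the growth-curve AUC, which was normalised to DMSO controls on the same plate.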
row,Compound,growth AUC normalised to DMSO control
1,CN(C)[C@@H]1C(=O)C(C(N)=O)=C(O)[C@@]2(O)C(=O)C3=C(O)c4c(O)ccc(Cl)c4[C@@H](O)[C@H]3C[C@@H]12 [Demeclocycline hydrochloride],0.0384 (active)
2,CCOC(=O)[C@H](CCc1ccccc1)N[C@H]1CCc2ccccc2N(CC(=O)O)C1=O [Benazepril hydrochloride],0.995 (inactive)
3,COc1ccccc1N1CCN(CCCCNC(=O)c2ccc3ccccc3c2)CC1,0.997 (inactive)
4,COC(=O)Nc1nc2cc(C(=O)c3ccc(F)cc3)ccc2[nH]1 [Flubendazol],1.02 (inactive)
